Many of the other results were omitted from the sample, so hits are more common in it than they were.
GPT2 inh: blocks human glutamate pyruvate transaminase 2. hit rate 0.25% among 100,000. Recombinant GPT2, coupled pyruvate oxidase/HRP Amplex Red fluorescence. Potency, µM (titrated, usually from 57.7 µM), for the others: top-dose activity change, negative = inhibition, hits mostly inhibitors; active = well fitted inhibition curve with a large enough effect; inconclusive = small, poorly fitted or top-dose-only effect; also: % is scaled to controls: 0 for no effect and ±100 for the full control effect; nearly all actives have a fitted effect of over 60% in size
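GPT2 10ng/uL, a-KG 250uM, L-Ala 2mM, HEPES pH7.5 + 0.0001% Tween; 30 min RT. Then Amplex mix (PO/HRP/ThPP), 30 min RT dark, fluorescence. AOA 50uM used as positive control.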
hNpr1 antagonist: human Npr1 receptor antagonism | AID 1347048 | P16066 | Potency, µM (series often up to 46.3 µM), without a hit: at the highest dose activity change, negative = inhibition, usual class: inhibitors | hit rate 1.6% among 76,000 | HEK293 hNpr1 GloSensor cGMP, ANP-stimulated luminescence; also: % is scaled to controls: 0 for no effect and ±100 for the full control effect; nearly all actives have a fitted effect of over 60% in size
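Compound pre-incubated 30 min at room temperature on GloSensor-loaded HEK293 cells stably carrying hNpr1 and the pGS-40F cGMP biosensor. Stimulation uses hNppA at 0.1 nM final; luminescence is taken at baseline and 20 min post-agonist.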
NPR1 antag cnf: hNpr1 antagonism, confirmation assay | shares compounds with hNpr1 antagonist | HEK293 hNpr1 cGMP GloSensor luminescence, ANP-stimulated | Potency, µM (doses to about 57.6 µM), for inactives: at the highest dose activity change, negative = inhibition, hits mostly inhibitors | hit rate 76% among 1,400 | AID 1347044; also: nearly all actives have a fitted effect of over 70% in size
NPR2 antag: hNpr2 antagonism, selectivity versus Npr1. shares compounds with hNpr1 antagonist. HEK293 hNpr2 GloSensor cGMP luminescence, CNP-stimulated. Potency, µM (doses to about 57.6 µM), for inactives: top-dose activity change, negative = inhibition, hits mostly inhibitors. hit rate 67% among 1,400. AID 1347046; also: nearly all actives have a fitted effect of over 70% in size
Target sequence (P20594 whole entry, looked up): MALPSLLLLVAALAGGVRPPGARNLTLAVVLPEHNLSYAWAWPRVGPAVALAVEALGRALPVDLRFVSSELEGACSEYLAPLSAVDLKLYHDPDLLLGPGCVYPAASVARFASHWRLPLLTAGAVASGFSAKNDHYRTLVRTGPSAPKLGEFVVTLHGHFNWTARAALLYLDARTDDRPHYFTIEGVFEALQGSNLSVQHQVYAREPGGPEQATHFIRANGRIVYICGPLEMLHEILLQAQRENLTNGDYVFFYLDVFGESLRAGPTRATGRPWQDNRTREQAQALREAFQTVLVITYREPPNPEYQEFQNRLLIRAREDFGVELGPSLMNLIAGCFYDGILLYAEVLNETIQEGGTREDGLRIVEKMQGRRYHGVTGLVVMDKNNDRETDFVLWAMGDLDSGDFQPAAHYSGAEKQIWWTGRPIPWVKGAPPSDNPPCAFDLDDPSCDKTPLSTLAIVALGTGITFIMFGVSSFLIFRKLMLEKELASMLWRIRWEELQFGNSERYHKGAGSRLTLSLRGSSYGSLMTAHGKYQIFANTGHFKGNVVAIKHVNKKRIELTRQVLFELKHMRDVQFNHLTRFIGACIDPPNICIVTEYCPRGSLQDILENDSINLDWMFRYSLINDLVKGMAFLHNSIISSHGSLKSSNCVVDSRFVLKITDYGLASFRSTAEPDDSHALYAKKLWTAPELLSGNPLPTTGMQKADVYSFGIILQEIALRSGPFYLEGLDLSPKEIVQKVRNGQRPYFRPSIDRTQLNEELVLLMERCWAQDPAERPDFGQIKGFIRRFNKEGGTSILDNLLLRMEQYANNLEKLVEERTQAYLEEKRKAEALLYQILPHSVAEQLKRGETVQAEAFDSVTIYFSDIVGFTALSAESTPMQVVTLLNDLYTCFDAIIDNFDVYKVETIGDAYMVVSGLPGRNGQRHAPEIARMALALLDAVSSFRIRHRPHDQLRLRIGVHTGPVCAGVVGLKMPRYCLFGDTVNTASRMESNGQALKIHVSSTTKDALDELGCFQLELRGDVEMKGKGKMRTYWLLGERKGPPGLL
FLuc inh counter: FLuc enzyme inhibition, Npr1 counter-screen; shares compounds with hNpr1 antagonist; AID 1347047; Potency, µM (series often up to 57.6 µM), for the others: at the highest dose activity change, negative = inhibition, most hits filed as inhibitors; purified FLuc enzyme, luminescence, Km substrate; hit rate 0.7% among 1,400; active = well fitted inhibition curve with a large enough effect; inconclusive = small, poorly fitted or top-dose-only effect; also: 0% is about no effect
GloSensor ctrl: counter-screen for Npr1 antagonists: GloSensor control cell line; shares compounds with hNpr1 antagonist; HEK293 GloSensor cGMP, SNP-stimulated, luminescence; Potency, µM (titrated, usually from 57.6 µM), inactives show at the highest dose activity change, negative = inhibition, usual class: inhibitors; hit rate 69% among 1,400; AID 1347051; also: % is scaled to controls: 0 for no effect and ±100 for the full control effect; nearly all actives have a fitted effect of over 70% in size
Active calls of the source: *; i = inactive; u = inconclusive; x = no result given; [ ] = another dose, or the depositor's remark. Unless noted, calls follow the shape of the full dose curve. Potency is read from the fitted curve at half-maximal effect.

SMILES	GPT2 inh	hNpr1 antagonist	NPR1 antag cnf	NPR2 antag	FLuc inh counter	GloSensor ctrl
COc1ccc(S(=O)(=O)N[C@H](C)c2onc(-c3cccnc3)c2C(=O)O)cc1	-15%[88.5 µM]	-4%[70.6 µM]	x	x	x	x
COc1ccc(C)cc1C(=O)N1CCc2onc(-c3ccccc3F)c2C1	-2%	14µM*	24µM*	22µM*	-1%	22µM*
Cc1ccc(NC(=O)NCC2CCOCC2)c(Cl)c1	-7%	0%	x	x	x	x
Cc1cccc(-c2cnc3[nH]cc(CC(=O)N4CCOCC4)c3c2)c1	0%[88.5 µM]	13µM*	13µM*	25µM*	-21%[86.2 µM]	9.9µM*
CCCn1ncc(C(=O)N2C[C@H](CO)C[C@H](CN3CCCC3)C2)c1C	-6%	0%	x	x	x	x
CN(Cc1ccc(F)cc1)Cc1ccccc1OCC(O)CN1CCCCC1 (stereo not drawn)	u	7%	x	x	x	x
CN(C)c1cccc(C(=O)N2CCN(c3cc(-c4ccc(Cl)cc4)[nH]n3)CC2)c1	i	-24%	x	x	x	x
Fc1ccc(CNC2(Cc3cc(-c4ccccc4)on3)COC2)cc1	-9%[88.5 µM]	u	x	x	x	x
COc1ccccc1-c1cccc(COc2ccc3c(cnn3CC[S+](C)(=O)[O-])c2)c1	-12%[88.5 µM]	u	x	x	x	x
CC1=C[C@@H](CNS(=O)(=O)c2ccc(C)cc2)[C@H](C(C)C)C[C@H]1CC(=O)N(C)Cc1cccnc1	-5%	-19%	x	x	x	x
C[S+](=O)([O-])CCn1ncc2cc(OCC3CCN(C(=O)c4cccc(F)c4F)CC3)ccc21	0%	-3%	x	x	x	x
COc1ccccc1CC(=O)NC1CCN(c2cc(C(F)(F)F)nc(C)n2)CC1	i	-16%	x	x	x	x
CCC(=O)N1CCc2c(C(=O)Nc3cc(OC)cc(OC)c3)cccc21	1%	-1%	x	x	x	x
CC(C)c1ccc(CC(=O)N2CCCc3ncc(C(=O)Nc4ccn(C)n4)cc32)cc1	-6%[88.5 µM]	-2%[70.6 µM]	x	x	x	x
O=C(Cc1ccc(Cl)cc1)NC1CCN(c2cc(C(F)(F)F)ncn2)CC1	i	u	x	x	x	x
O=C(Nc1cccnc1)[C@@H]1C[C@@H](c2ccc(F)cc2)N(Cc2ccccc2)C1	-5%[88.5 µM]	u	x	x	x	x
O=C(NCCCc1ccccc1)c1nc2cccnc2n(CCc2ccccc2)c1=O	i	x	x	x	x	x
CC(=O)Nc1ccc(C(=O)N2CCC3(CC2)N=C(c2ccc(Cl)cc2)NO3)cc1	i	u	22µM*	u	-4%	22µM*
CN1CCC(CN2CCC3(CC2)OCCN(c2ccc(F)cc2)C3=O)CC1	2%[88.5 µM]	6%[70.6 µM]	x	x	x	x
CN1c2cc(C(=O)Nc3ccc(S(N)(=O)=O)cc3)ccc2C(=O)N2CCCCC21 (stereo not drawn)	i	-1%	x	x	x	x
COc1ccccc1C(=O)N1CCCC1C(=O)N1CCC(c2nc3ncccc3[nH]2)CC1 (stereo not drawn)	-41%	x	x	x	x	x
CCCn1cc(C(=O)N2CC[C@@](O)(COC)C(C)(C)C2)c(C)n1	i	-3%	x	x	x	x
COc1ccc(C(=O)N2CCCN(c3cc(-c4ccc(Cl)cc4)[nH]n3)CC2)c(C)c1	-25%	3.5µM*	9.7µM*	11µM*	0%	9.7µM*
Cc1ccc(S(=O)(=O)N2CCCC(CCC(=O)N3CCCCC3)C2)cc1 (stereo not drawn)	i	13µM*	u	u	1%	u
C[N+](C)([O-])CCNc1ccc(NCC[N+](C)(C)[O-])c2c1C(=O)c1c(O)ccc(O)c1C2=O	-30%	x	x	x	x	x
COc1ccccc1Nc1ccnc(N2CCC(NC(=O)C(C)C)CC2)n1	i	x	x	x	x	x

Source: PubChem BioAssay (National Center for Advancing Translational Sciences (NCATS))
